Screening results as filed in PubChem BioAssay.
ABCB6 inh MLPCN – ABCB6 transporter inhibitors, primary screen, K562-ABCB6 cells, flow cytometry, MLPCN library | K562-ABCB6 porphyrin accumulation, 1 h; stronger effect = lower value | fluorescence ratio to DMSO, % at 10 µM | 360,000 compounds, 0.19% hits | AID 602162, 2011;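 active means fluorescence ratio to DMSO below 75%, the collection mean minus 3 SD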;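 further: signal is porphyrin accumulated inside mitochondria; lower ratio means ABCB6 inhibition with less porphyrin fluorescence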
Target sequence (Q9NP58 whole entry, looked up): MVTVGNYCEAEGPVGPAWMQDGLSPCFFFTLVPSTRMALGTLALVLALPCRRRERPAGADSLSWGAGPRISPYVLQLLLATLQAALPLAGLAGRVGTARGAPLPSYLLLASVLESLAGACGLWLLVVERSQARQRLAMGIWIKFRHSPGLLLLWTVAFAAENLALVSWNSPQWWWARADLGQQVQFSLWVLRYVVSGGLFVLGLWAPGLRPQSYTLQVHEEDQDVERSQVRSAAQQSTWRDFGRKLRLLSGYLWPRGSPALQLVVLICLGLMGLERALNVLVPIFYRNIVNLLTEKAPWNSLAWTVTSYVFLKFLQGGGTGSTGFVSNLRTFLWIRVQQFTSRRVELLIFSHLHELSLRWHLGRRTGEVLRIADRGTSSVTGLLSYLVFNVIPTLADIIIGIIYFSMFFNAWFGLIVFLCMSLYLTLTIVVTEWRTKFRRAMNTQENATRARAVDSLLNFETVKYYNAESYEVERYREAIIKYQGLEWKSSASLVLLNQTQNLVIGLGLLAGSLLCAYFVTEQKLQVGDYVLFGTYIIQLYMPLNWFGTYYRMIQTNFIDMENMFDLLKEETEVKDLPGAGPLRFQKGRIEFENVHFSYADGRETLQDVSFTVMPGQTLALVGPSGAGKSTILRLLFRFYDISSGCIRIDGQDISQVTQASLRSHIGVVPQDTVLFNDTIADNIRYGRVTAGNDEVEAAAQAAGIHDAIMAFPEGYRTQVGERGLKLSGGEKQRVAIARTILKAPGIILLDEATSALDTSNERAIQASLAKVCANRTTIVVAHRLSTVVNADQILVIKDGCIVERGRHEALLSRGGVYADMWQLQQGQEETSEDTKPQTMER
Exocytosis inh – LAMP-1 surface exposure blockers, TALL-104 cells – cell-based, flow cytometry, MLPCN library, primary screen | TALL-104 LAMP-1 surface exposure; cells stimulated with thapsigargin and PMA | inhibition, % at 10 µM | 360,000 compounds, 0.66% hits | AID 651702, 2012;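 active means inhibition above about 55%, limit read from the data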
Myeloid diff 2 – induction of myeloid progenitor differentiation, primary screen, cell-based, flow cytometry, MLPCN library; ER-HoxA9 myeloid progenitors, lysozyme-GFP differentiation; calls only at 10 µM; 360,000 compounds, 1% hits; AID 624256, 2012;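 active means normalized GFP-positive differentiation at or above the plate's own cutoff, the solvent-only control mean plus 3 SD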;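 further: cells exposed to compound for four days before flow analysis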
Myeloid diff CP1 – inducers of myeloid progenitor differentiation, confirmation, cell-based, GFP/Mac1 flow cytometry, cherry pick 01; shares compounds with Myeloid diff 2; ER-HoxA9 myeloid progenitors, GFP/Mac1 double-positive flow; calls only; 2,300 compounds, 2% hits;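 active means share of green or green-and-red cells above 9 and 9% in run 1 or 4 and 3% in run 2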
GFP autofluor – compound fluorescence in myeloid differentiation counter-screen. shares compounds with Myeloid diff 2. ER-HoxA9 myeloid progenitors, no estrogen, GFP autofluorescence flow cytometry; vehicle wells 0%, positive control 100%. fluorescence response, % (concentration not given with the values). 2,300 compounds, 7.4% hits. AID 651707;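 active means over 5% cells positive for green fluorescent reporter, or over 2% positive for both it and APC stain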
Calls only; - = inactive; . = no result shown; + = active, no number. This is a sample that favours compounds with a hit; in the whole collection about 1.8% have one here.

SMILES | ABCB6 inh MLPCN | Exocytosis inh | Myeloid diff 2 | Myeloid diff CP1 | GFP autofluor
COc1ccc(NC(=S)NC(NC(=O)C(C)C)C(Cl)(Cl)Cl)c([N+](=O)[O-])c1 (stereo unspecified) | - | - | + | - | -
CCN(CC)c1ncnc2c1ncn2[C@H]1CN(Cc2ccc(-c3ccccc3)cc2)C[C@@H](CO)O1 | - | - | - | . | .
COc1ccc(-n2c(N)c(C(=O)NCC3CCCO3)sc2=S)cc1 (stereo unspecified) | - | - | + | - | -
O=C(NCc1ccccc1)C(c1ccccc1F)n1c(=O)c(-c2ccco2)nc2ccccc21 (stereo unspecified) | . | - | - | . | .
Cc1ccnc(NC(=O)c2ccc([N+](=O)[O-])o2)c1 | - | - | + | - | -
COc1ccc(C2=NN(C(=O)c3ccco3)C(c3ccco3)C2)cc1OC (stereo unspecified) | - | - | - | . | .
Cc1cc(N2CCOCC2)nc2ccc(NC(=O)CCC(=O)N3CCC(C)CC3)cc12 | - | - | - | . | .
NC(=O)CC(NC(=O)c1ccccc1)c1ccc(NCc2ccccc2)c([N+](=O)[O-])c1 (stereo unspecified) | - | - | - | . | .
CCCC(=O)C1=C(O)C(C(=O)OC)C(C)(C)CC1=NCc1ccccc1 (stereo unspecified) | - | - | - | . | .
O=C(CCSc1ccccc1)N1CCN(c2ccccc2)CC1 | - | - | - | . | .
C[n+]1ccccc1/C=C/c1ccc2ncccc2c1 | - | - | + | + | -
CCCn1c(N)c(N(CCOC)C(=O)COC(=O)COc2c(C)cc(C)cc2C)c(=O)[nH]c1=O | - | - | - | . | .
O=C(CN(Cc1ccc(Cl)cc1)C(=O)c1csnn1)NCc1ccccc1 | - | - | - | . | .
O=C1/C(=C/c2cccs2)SC(=S)N1CC(=O)N1CCCCC1CCO (stereo unspecified) | - | - | - | . | .
CN(C)CCCNc1cc(O)c2ncccc2c1 | - | - | - | . | .
Cc1cccc(CC2CC(=O)N(CCc3ccc4c(c3)OCO4)C2=O)c1 (stereo unspecified) | - | - | - | . | .
COCCn1nnnc1C(c1ccc(C)cc1)N1CCN(Cc2ccc3c(c2)OCO3)CC1 (stereo unspecified) | - | - | - | . | .
COc1ccc(CNC2C[C@H]3CCCC(=O)N4CC[C@@H](C2)[C@@H]34)cc1 (stereo partly specified) | - | - | - | . | .
CCOc1ccc(N=c2scc(-c3ccc(OC)cc3)n2CCO)cc1 | - | - | - | - | -
CCCCN1C(=O)C(C(=O)OCC)CC2=C1CCCC2=O (stereo unspecified) | - | - | - | . | .
CC(=O)n1cc(CO)c2ccccc21 | - | - | - | . | .
Cc1cc(SCC(=O)Nc2cccc(S(N)(=O)=O)c2)c(C)cc1Br | - | - | - | . | .
Cc1ccccc1NC(=S)NCc1cccn1C | - | - | - | . | .
CCN(CC)S(=O)(=O)c1cccc(NC(=O)CCSc2ccc(Cl)cc2)c1 | - | - | - | . | .
O=C(c1ccc(-c2cccc(Cl)c2)o1)N1CCN(c2ccc([N+](=O)[O-])cc2)CC1 | - | - | - | . | .
SMILES | ABCB6 inh MLPCN | Exocytosis inh | Myeloid diff 2 | Myeloid diff CP1 | GFP autofluor
O=C(/C=C/[C@H]1O[C@@H](n2ccc(=O)[nH]c2=O)[C@H](O)[C@@H]1O)NCc1cccc2ccccc12 | - | - | + | - | -
COC(=O)c1cn(NC(=O)c2cc(OC)cc(OC)c2)c(=O)c2ccccc12 | - | - | - | . | .
CCOc1ccc(NS(=O)(=O)c2c(C(=O)N3CCCCCC3)c(C)n(C)c2C)cc1 | - | - | - | . | .
COc1cc(NC(=O)N[C@H](C(=O)O)C(C)C)cc(OC)c1 | - | - | + | - | -
CCC(=O)C1CCCN(C(=O)CCc2nnc(-c3ccc(C(C)=O)s3)o2)C1 (stereo unspecified) | - | - | - | . | .
COc1ccccc1N1CCN(C(=O)[C@@H]2CCCN2C2=NS(=O)(=O)c3ccccc32)CC1 | - | - | - | . | .
Cc1ccc(-n2c(O)c(C=Nc3ccccc3-c3n[nH]c(=S)[nH]c3=O)c3ccccc3c2=O)cc1C | - | - | - | - | -
O=C(CCc1cccc(Cl)c1)N1CCCC(Nc2ccccc2)C1 (stereo unspecified) | - | - | - | . | .
O=C(O)CCC(=O)Nc1ccc(Cc2ccc(NC(=O)CCC(=O)O)cc2)cc1 | - | - | + | - | -
CCn1nc(-c2ccccc2)c2nc3ccccc3nc21 | - | - | - | . | .
O=C1c2cccc3c(N4CCCCC4)ccc(c23)C(=O)N1c1cccc(O)c1 | - | - | + | - | -
O=C(CSc1ccccc1F)NC(=O)NC1CCCC1 | - | - | - | . | .
CC1CCCN(CCCNC(=O)c2ccc3c(c2)N(Cc2cccc(Cl)c2)C(=O)c2ccccc2S3=O)C1 (stereo unspecified) | - | - | - | - | -
OC(c1ccccc1)(c1nc(-c2cc(F)cc(F)c2)cs1)C(F)(F)F (stereo unspecified) | - | - | - | . | .
CCCCNC(=O)CCc1nc2cccnc2n1Cc1ccccc1 | - | - | + | - | -
COc1ccc(-c2ccc([C@H]3[C@@H]4C=CCC[C@@]4(C)C(=O)N3Cc3ccccc3)c(F)c2)cc1 | - | - | - | - | -
CCN1CC(CN(C)Cc2cn(-c3ccc(C)cc3)nc2-c2cccc(C)c2)CC1=O (stereo unspecified) | - | - | - | . | .
NC(=O)CSc1nnc(-c2cccs2)n1Cc1ccco1 | - | - | - | . | .
COc1ccc(S(=O)(=O)N2CCN(C(=O)CCNC(=O)c3ccccc3Cl)CC2)cc1 | - | - | - | . | .
CN(CCOc1ccc(Cl)cc1)C(=O)CN1C(=O)NC2(CCCCC2)C1=O | - | - | - | . | .
CCOC(=O)c1c2c3c(cccc3[nH]c1=O)C(=O)c1ccccc1-2 | - | - | - | . | .
C[C@@H]1CN([C@H](C)CO)C(=O)Cc2cc(NC(=O)Nc3ccccc3)ccc2O[C@@H]1CN(C)C(=O)Nc1ccc2c(c1)OCO2 | - | - | - | . | .
CN[C@H](C)C(=O)NC[C@H]1O[C@@H](n2cnc3c(N)ncnc32)[C@H](O)[C@@H]1O | - | - | - | . | .
CN(C)CCN(C(=O)c1ccccc1Cl)c1nc2c(Cl)cccc2s1 | - | - | + | - | -
CCC[C@H]1CN(c2ccc(Br)cc2)C(=O)[C@@H]1CC(=O)Nc1ccc(OC)cc1 | - | - | - | . | .
CC(/C=C/c1ccccc1)=N\Nc1nc(C)cc(C)n1 | - | - | - | . | .
N#Cc1ccc(C(=O)Nc2nc(SCc3ccc(Cl)cc3)n[nH]2)cc1 | - | - | - | . | .
